Bioassay records deposited in PubChem by The Scripps Research Institute Molecular Screening Center.
An excerpt weighted towards active compounds, which were near 1.8% of everything screened.
LYPLA2 inh: counter-screen for PME1 inhibitors: inhibitors of human LYPLA2 | O95372 | recombinant LYPLA2, FP-Rh probe fluorescence polarization | inhibition, % at 5.9 µM | 320,000 tested, 0.38% active | AID 2177;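 active = inhibition above the screen-wide mean plus 3 SD, limit set per campaign, cut at about 26% in these data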;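 note: 0% = LYPLA2 with DMSO and 100% = wells lacking LYPLA2 enzyme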
PME-1 inh: PME-1 (human) inhibition; inhibition, % at 5.9 µM; AID 2130; 320,000 tested, 0.53% active; recombinant PME-1, FP-Rh probe fluorescence polarization; Q9Y570;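 active = inhibition above the campaign mean of all compounds plus 3 SD, cut at about 26% in these data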;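 note: competitive labeling of PME-1 active site by serine hydrolase directed probe; 0% = PME-1 with DMSO and 100% = wells lacking PME-1 enzyme; inhibitors block probe labeling so polarization falls and inhibition rises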
Target sequence (Q9Y570 whole entry, looked up): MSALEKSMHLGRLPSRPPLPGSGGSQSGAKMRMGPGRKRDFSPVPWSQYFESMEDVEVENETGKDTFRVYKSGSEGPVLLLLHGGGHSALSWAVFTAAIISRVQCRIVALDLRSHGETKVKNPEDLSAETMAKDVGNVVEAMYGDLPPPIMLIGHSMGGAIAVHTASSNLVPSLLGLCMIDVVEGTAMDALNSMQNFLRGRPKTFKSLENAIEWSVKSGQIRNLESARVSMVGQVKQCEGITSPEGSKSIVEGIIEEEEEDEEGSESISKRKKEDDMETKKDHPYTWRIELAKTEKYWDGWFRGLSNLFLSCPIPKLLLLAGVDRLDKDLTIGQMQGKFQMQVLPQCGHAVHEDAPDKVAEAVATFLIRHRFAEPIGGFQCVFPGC
LYPLA1 inh: LYPLA1 (human) inhibition in PME1 counter-screen; recombinant LYPLA1, FP-Rh probe fluorescence polarization; inhibition, % at 5.9 µM; 320,000 tested, 0.16% active; AID 2174;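 active = inhibition above the mean of all tested compounds plus 3 SD, set per campaign, cut at about 14% in these data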;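 note: inhibitors block serine hydrolase probe labeling of LYPLA1 so polarization falls; 0% = enzyme with DMSO and 100% = wells lacking LYPLA1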
PAD4 FP inh: blocks human protein arginine deiminase 4; Q9UM07; recombinant PAD4, RCA probe fluorescence polarization; inhibition, % at 6.36 µM; 330,000 tested, 0.41% active; AID 485272;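 active = percent inhibition above a cutoff equal to the mean of all tested compounds plus 3 SD, cut at about 15% in these data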;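 note: 0% = PAD4 with RCA probe and DMSO and 100% = probe without PAD4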
GSTO1 counter: counter-screen for RBBP9 inhibitors: inhibitors of human GSTO1; 300,000 tested, 1.1% active; recombinant GSTO1, activity-based probe fluorescence polarization; P78417; AID 1974; inhibition, % at 5.96 µM;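 active = inhibition above the campaign mean inhibition plus 3 SD, cut at about 35% in these data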;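 note: 0% = GSTO1-1 with DMSO and 100% = wells lacking GSTO1-1 enzyme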
Fam108B counter: counter-screen for RBBP9 inhibitors: inhibitors of mouse Fam108B; 300,000 tested, 0.33% active; recombinant Fam108B, FP-Rh probe fluorescence polarization; inhibition, % at 9.51 µM;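 active = inhibition above the screen mean inhibition plus 3 SD, computed separately per campaign, cut at about 18% in these data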;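 note: inhibitors lower polarization as less probe binds the enzyme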
PAD4 FP conf: confirmation of human PAD4 inhibitors; inhibition, % at 6.36 µM; 1,200 tested, 28% active; shares compounds with PAD4 FP inh; AID 488796; recombinant PAD4, RCA probe fluorescence polarization;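 active = mean inhibition across replicates above the hit cutoff set by the earlier primary screen, cut at about 15% in these data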;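 note: inhibitors block active-site labeling by the probe so polarization falls; 0% = PAD4 with probe and DMSO and 100% = probe without PAD4 enzyme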
* hit, by the source's call; nt = not tested or not shown.

SMILES	LYPLA2 inh	PME-1 inh	LYPLA1 inh	PAD4 FP inh	GSTO1 counter	Fam108B counter	PAD4 FP conf
CCOc1ccc(C(=O)N2CCN(c3ccccn3)CC2)cc1	1	-4	0	0	6	-1	nt
O=C(CN1CCOCC1)Nc1nc2ccc(Br)cc2s1	-6	1	0	17*	1	-2	9
COc1ccc(CCN(C)C(=O)C(CCSC)NC(=O)c2ccco2)cc1OC (centres undefined)	-5	5	-2	2	nt	nt	nt
Cc1nnc(SCC(=O)c2ccc(Cl)cc2)n(N)c1=O	-4	-6	-1	26*	3	2	3
Cc1[nH][nH]c(=O)c1C(c1ccc(O)c(Br)c1)c1c(C)[nH][nH]c1=O	-9	3	-4	-6	25	1	nt
CCOc1ccc2c(O)csc2c1	-4	-5	0	24*	3	-5	20*
Cc1ccc2nc3sc(C(=O)NCc4ccco4)c(N)c3cc2c1	-4	-2	-5	-7	-6	-3	nt
Cc1ccc(NC(=O)CCN2C(=O)C3C4CCC(C4)C3C2=O)cc1Cl (centres undefined)	6	-7	5	4	10	-2	nt
CC(=O)COc1ccc2c(C)c(-c3ccccc3)c(=O)oc2c1	5	0	4	23*	-4	1	-4
Oc1oc(-c2ccccc2Br)nc1C=Nc1ccc(Br)cn1	0	1	-2	5	-6	4	nt
CC1COC(c2cccn2Cc2ccccc2Cl)=N1 (centres undefined)	1	-4	0	45*	1	-3	0
CC1=NN(c2ccccc2)C(=O)/C1=C/c1cccs1	4	0	1	35*	55*	-2	1
CCC(C(=O)NCCC1=CCCCC1)n1nc(C)c2c(C)n(-c3ccccc3)nc2c1=O (centres undefined)	5	0	0	-3	5	6	nt
Oc1ccc2ccccc2c1C=NCc1ccccc1	-3	11	-1	19*	34	10	-2
CCc1ccc(/C=C/C(=O)c2cc(Br)ccc(=O)c2O)cc1	6	4	-5	-8	10	13	nt
O=[N+]([O-])c1ccc(CN2CCN(c3nc4ccccc4s3)CC2)cc1	1	-5	-1	-4	2	-2	nt
O=C(NC1CCCC1)C(c1ccc(F)cc1)N(Cc1ccc(F)cc1)C(=O)c1ccn[nH]1 (centres undefined)	9	2	1	2	-7	1	nt
O=C(c1ccc(Cl)cc1)c1cc(-c2ccccn2)c(N2CCOCC2)s1	6	13	0	-1	0	4	nt
O=C(O)c1ccccc1SCCS(=O)(=O)c1ccc(Cl)cc1Cl	1	-9	2	1	13	-5	nt
CCc1noc(C)c1C(=O)OCC(=O)c1ccc(NC(C)=O)cc1F	nt	nt	nt	-7	nt	nt	nt
COC(=O)c1sccc1NC(=O)c1ccc(OC)cc1OC	-2	0	-1	25*	0	0	-4
COc1ccc(/C=N/Nc2nncn2N)cc1Br	-5	-2	-6	53*	29	0	3
Cc1cc(NC(=O)c2cccc(S(=O)(=O)N3c4ccccc4CC3C)c2)no1 (centres undefined)	4	1	-4	3	0	-2	nt
NC(=O)c1ccc(-n2nnnc2SCC(=O)Nc2ccccc2-c2ccccc2)cc1	0	4	4	16*	7	4	5
COc1ccc2ccccc2c1/C=N/Nc1cccc(C(=O)O)c1	8	14	9	21*	15	8	2
COc1ccc2c(c1)oc(=O)c1ccccc12	6	-4	-1	15*	10	-1	23*
COC(CNC(=O)c1ccc2c3c(onc13)-c1ccccc1C2=O)OC	-8	6	-1	-10	34	5	nt
Cc1nnc(N/N=C/c2cc([N+](=O)[O-])c(N3CCC(C)CC3)cc2N2CCC(C)CC2)n1N	16	5	-1	44*	32	12	3
CCCC(=O)N(c1ccc2oc(=O)sc2c1)S(=O)(=O)c1ccccc1	7	0	-1	22*	4	2	6
